The values below come from patent US20150152398, “Endoribonuclease and Methods of Use Thereof” (The Regents of the University of California, published 2015).

The target of one test is T1, TtCas6A (TTHA0078, Cas6) (Thermus thermophilus HB8).
T1 chain: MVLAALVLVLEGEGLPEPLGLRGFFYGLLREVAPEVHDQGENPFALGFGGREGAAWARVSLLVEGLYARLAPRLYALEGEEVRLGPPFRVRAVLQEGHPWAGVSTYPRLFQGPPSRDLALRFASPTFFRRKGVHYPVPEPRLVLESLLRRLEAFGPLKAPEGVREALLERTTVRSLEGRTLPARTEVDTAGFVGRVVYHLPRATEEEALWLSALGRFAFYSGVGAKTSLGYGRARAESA
Briefly: EMSA; Kd in FIG. 24C only. Conditions: chain copies: 2 stated (dimer in solution); hairpin; ssRNA; [17,28]. The source says:
FIG. 22 illustrates that TtCas6A and TtCas6B both cleave repeats R1 and R3 and retain their cleaved products. (A) Sequences and predicted secondary structures of T. thermophilus CRISPR repeats. Sites of cleavage are indicated with blue arrows. TtCas6e (TTHB192) cleaves repeat R2, while TtCas6A (TTHA0078) and TtCas6B (TTHB231) both cleave repeats R1 and R3. (B) Cleavage product binding affinities of TtCas6A and TtCas6B enzymes. Maltose binding protein (MBP)-fused TtCas6A or TtCas6B were bound to in 5′-radiolabelled, vitro transcribed R1 and R3 RNAs. Bound and unbound fractions were resolved by electrophoresis on a native polyacrylamide gel and visualized by phosphorimaging. The data for these and all subsequent binding assays were fit with standard binding isotherms (solid line). Error bars on each data point denote standard error of the mean (SEM) from three independent experiments. (C) Experiments to confirm single turnover. RNA cleavage assays were carried out at indicated protein:RNA ratios. RNA cleavage was monitored using denaturing polyacrylamide gel electrophoresis. The data from these and all subsequent endoribonuclease activity assays were fit with single exponential curves to yield first-order rate constants. (Top to bottom: FIG. 22A, SEQ ID NOs: 1, 2, 55).
To test the importance of the stem sequence for substrate RNA recognition by TtCas6A, a series of EMSAs was performed using R1 repeat-derived RNAs that carried single base pair substitutions (C-G→A-U). All mutant RNAs contained the complete 5′ segment and additional two nucleotides downstream of the cleavage site. Compared to the wild-type RNA, substitution of any of the four C-G base pairs in the stem led to about five-fold decrease in affinity (FIG. 24C). This is consistent with the observation that the lower three C-G base pairs are specifically read out by Arg129. The binding defect observed upon mutation of the closing (uppermost) base pair could be due to loss of stability of the stem-loop structure, which is determined by the closing base-pair (Serra et al, 1993). […]
(In general: Mobility shift assays separate free from complexed probe on a gel.)
For the sequence GUUGCAAGGGAUUGAGACCCGUAAGGGUAU, the binding signal is ~5 fold lower affinity than wild-type RNA.

The test is the same for the next values; noted with them: chain copies: 2 stated (dimer in solution); hairpin; ssRNA; [18,27].
With GUUGCAAGGGAUUGAGCACCGUAAGGUGAU, the binding signal was ~5 fold lower affinity than wild-type RNA.

Still in this test, the particulars now being: chain copies: 2 stated (dimer in solution); hairpin; ssRNA; [19,26].
On to GUUGCAAGGGAUUGAGCCACGUAAGUGGAU, for which the binding signal was ~5 fold lower affinity than wild-type RNA.
